{"source": "paper PMC11006913", "assay_in_all_cases": "PBM; 200 nM protein, PBS", "details_in_all_cases": "dsDNA, one strand shown", "key": {"[1]": {"target": "T1, NKX2-4 (Homo sapiens, UniProt Q9H2Z4 175-261, P217L)", "T1 sequence": "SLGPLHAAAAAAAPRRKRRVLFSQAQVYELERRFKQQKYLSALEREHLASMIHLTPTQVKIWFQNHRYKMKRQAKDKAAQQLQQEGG"}, "[2]": {"target": "T2, NKX2-4 (Homo sapiens, UniProt Q9H2Z4 175-261, T231S)", "T2 sequence": "T1 sequence with L43P, T57S"}, "[3]": {"target": "ALX4 (Homo sapiens, UniProt Q9H161 200-286)", "sequence (Q9H161 200-286)": "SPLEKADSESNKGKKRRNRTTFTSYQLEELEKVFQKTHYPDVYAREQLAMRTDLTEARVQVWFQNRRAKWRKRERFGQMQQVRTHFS"}, "[4]": {"target": "T3, NKX2-4 (Homo sapiens, UniProt Q9H2Z4 175-261)", "T3 sequence": "T1 sequence with L43P"}, "[5]": {"target": "ALX4 (Homo sapiens, UniProt Q9H161 200-286, Q225E)", "sequence (Q9H161 200-286 Q225E)": "as the sequence (Q9H161 200-286) above, with Q26E counted along it"}, "[6]": {"target": "T4, NKX2-4 (Homo sapiens, UniProt Q9H2Z4 175-261, R246Q)", "T4 sequence": "T1 sequence with L43P, R72Q"}, "[7]": {"target": "MSX2 (Homo sapiens, UniProt P35548 130-214, R199I)", "sequence (P35548 130-214 R199I)": "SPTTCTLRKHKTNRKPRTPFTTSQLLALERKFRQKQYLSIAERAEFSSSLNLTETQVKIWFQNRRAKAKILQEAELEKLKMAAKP"}, "[8]": {"target": "MSX2 (Homo sapiens, UniProt P35548 130-214)", "sequence (P35548 130-214)": "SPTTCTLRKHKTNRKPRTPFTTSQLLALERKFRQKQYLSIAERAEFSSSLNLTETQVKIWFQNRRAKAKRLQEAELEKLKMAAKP"}, "[9]": {"target": "PROP1 (Homo sapiens, UniProt O75360 56-141)", "sequence (O75360 56-141)": "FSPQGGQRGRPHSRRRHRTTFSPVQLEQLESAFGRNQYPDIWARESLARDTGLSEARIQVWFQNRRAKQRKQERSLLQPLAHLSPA"}, "[10]": {"target": "PROP1 (Homo sapiens, UniProt O75360 56-141, R99H)", "sequence (O75360 56-141 R99H)": "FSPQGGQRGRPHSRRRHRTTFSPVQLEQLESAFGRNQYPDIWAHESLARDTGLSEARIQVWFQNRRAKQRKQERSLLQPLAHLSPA"}, "[11]": {"target": "PROP1 (Homo sapiens, UniProt O75360 56-141, F88S)", "sequence (O75360 56-141 F88S)": "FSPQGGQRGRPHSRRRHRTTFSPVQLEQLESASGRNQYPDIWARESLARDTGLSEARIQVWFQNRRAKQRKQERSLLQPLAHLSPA"}, "[12]": {"target": "MSX2 (Homo sapiens, UniProt P35548 130-214, F161Y)", "sequence (P35548 130-214 F161Y)": "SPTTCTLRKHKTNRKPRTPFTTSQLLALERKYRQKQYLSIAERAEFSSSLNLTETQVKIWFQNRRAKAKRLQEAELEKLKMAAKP"}, "[13]": {"target": "T5, NKX2-6 (Homo sapiens, UniProt A6NCS4 118-204, R150C)", "T5 sequence": "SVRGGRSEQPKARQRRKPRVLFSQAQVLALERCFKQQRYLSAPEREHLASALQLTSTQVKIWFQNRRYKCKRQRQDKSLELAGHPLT"}, "[14]": {"target": "T6, NKX2-6 (Homo sapiens, UniProt A6NCS4 118-204)", "T6 sequence": "T5 sequence with C33R"}, "[15]": {"target": "T7, NKX2-6 (Homo sapiens, UniProt A6NCS4 118-204, F151L)", "T7 sequence": "T5 sequence with C33R, F34L"}, "[16]": {"target": "HOXD13 (Homo sapiens, UniProt P35453 263-343, T313R)", "sequence (P35453 263-343 T313R)": "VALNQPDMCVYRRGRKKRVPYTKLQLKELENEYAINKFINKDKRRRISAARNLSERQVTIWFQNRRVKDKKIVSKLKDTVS"}, "[17]": {"target": "HOXD13 (Homo sapiens, UniProt P35453 263-343)", "sequence (P35453 263-343)": "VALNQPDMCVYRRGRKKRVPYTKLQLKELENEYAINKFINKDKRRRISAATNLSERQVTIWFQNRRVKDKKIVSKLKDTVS"}, "[18]": {"target": "HOXD13 (Homo sapiens, UniProt P35453 263-343, T313A)", "sequence (P35453 263-343 T313A)": "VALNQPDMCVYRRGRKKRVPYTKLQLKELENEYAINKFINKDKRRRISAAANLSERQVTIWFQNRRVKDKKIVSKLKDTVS"}}, "note": "Residue numbers refer to the chain shown, from its start."}
{"sequence": "CGTCCCGA", "values": [{"measurement": "binding signal", "setting": "[1]", "value": "9.52 upbm affinity estimate (log intensity, higher = more binding, comparable within an allelic series)"}, {"measurement": "binding signal", "setting": "[2]", "value": "9.51 upbm affinity estimate (log intensity, higher = more binding, comparable within an allelic series)"}, {"measurement": "binding signal", "setting": "[3]", "value": "8.27 upbm affinity estimate (log intensity, higher = more binding, comparable within an allelic series)"}, {"measurement": "binding signal", "setting": "[4]", "value": "9.43 upbm affinity estimate (log intensity, higher = more binding, comparable within an allelic series)"}, {"measurement": "binding signal", "setting": "[5]", "value": "8.37 upbm affinity estimate (log intensity, higher = more binding, comparable within an allelic series)"}, {"measurement": "binding signal", "setting": "[6]", "value": "9.52 upbm affinity estimate (log intensity, higher = more binding, comparable within an allelic series)"}]}
{"sequence": "CCTCTTCA", "values": [{"measurement": "binding signal", "setting": "[1]", "value": "12.5 upbm affinity estimate (log intensity, higher = more binding, comparable within an allelic series)"}, {"measurement": "binding signal", "setting": "[2]", "value": "12.8 upbm affinity estimate (log intensity, higher = more binding, comparable within an allelic series)"}, {"measurement": "binding signal", "setting": "[4]", "value": "12.4 upbm affinity estimate (log intensity, higher = more binding, comparable within an allelic series)"}, {"measurement": "binding signal", "setting": "[6]", "value": "13 upbm affinity estimate (log intensity, higher = more binding, comparable within an allelic series)"}]}
{"sequence": "GACTGAGC", "values": [{"measurement": "binding signal", "setting": "[1]", "value": "9.79 upbm affinity estimate (log intensity, higher = more binding, comparable within an allelic series)"}, {"measurement": "binding signal", "setting": "[2]", "value": "9.84 upbm affinity estimate (log intensity, higher = more binding, comparable within an allelic series)"}, {"measurement": "binding signal", "setting": "[4]", "value": "9.65 upbm affinity estimate (log intensity, higher = more binding, comparable within an allelic series)"}, {"measurement": "binding signal", "setting": "[7]", "value": "9.57 upbm affinity estimate (log intensity, higher = more binding, comparable within an allelic series)"}, {"measurement": "binding signal", "setting": "[8]", "value": "9.48 upbm affinity estimate (log intensity, higher = more binding, comparable within an allelic series)"}, {"measurement": "binding signal", "setting": "[6]", "value": "9.92 upbm affinity estimate (log intensity, higher = more binding, comparable within an allelic series)"}, {"measurement": "binding signal", "setting": "[9]", "value": "6.86 upbm affinity estimate (log intensity, higher = more binding, comparable within an allelic series)"}, {"measurement": "binding signal", "setting": "[10]", "value": "6.74 upbm affinity estimate (log intensity, higher = more binding, comparable within an allelic series)"}, {"measurement": "binding signal", "setting": "[11]", "value": "6.66 upbm affinity estimate (log intensity, higher = more binding, comparable within an allelic series)"}, {"measurement": "binding signal", "setting": "[12]", "value": "9.49 upbm affinity estimate (log intensity, higher = more binding, comparable within an allelic series)"}]}
{"sequence": "CCCAAACG", "values": [{"measurement": "binding signal", "setting": "[1]", "value": "9.71 upbm affinity estimate (log intensity, higher = more binding, comparable within an allelic series)"}, {"measurement": "binding signal", "setting": "[2]", "value": "9.8 upbm affinity estimate (log intensity, higher = more binding, comparable within an allelic series)"}, {"measurement": "binding signal", "setting": "[4]", "value": "9.76 upbm affinity estimate (log intensity, higher = more binding, comparable within an allelic series)"}, {"measurement": "binding signal", "setting": "[6]", "value": "9.88 upbm affinity estimate (log intensity, higher = more binding, comparable within an allelic series)"}]}
{"sequence": "AAAGGCGG", "values": [{"measurement": "binding signal", "setting": "[1]", "value": "9.6 upbm affinity estimate (log intensity, higher = more binding, comparable within an allelic series)"}, {"measurement": "binding signal", "setting": "[2]", "value": "9.51 upbm affinity estimate (log intensity, higher = more binding, comparable within an allelic series)"}, {"measurement": "binding signal", "setting": "[4]", "value": "9.55 upbm affinity estimate (log intensity, higher = more binding, comparable within an allelic series)"}, {"measurement": "binding signal", "setting": "[13]", "value": "9.54 upbm affinity estimate (log intensity, higher = more binding, comparable within an allelic series)"}, {"measurement": "binding signal", "setting": "[6]", "value": "9.58 upbm affinity estimate (log intensity, higher = more binding, comparable within an allelic series)"}]}
{"sequence": "AGAAGCCG", "values": [{"measurement": "binding signal", "setting": "[1]", "value": "9.64 upbm affinity estimate (log intensity, higher = more binding, comparable within an allelic series)"}, {"measurement": "binding signal", "setting": "[2]", "value": "9.7 upbm affinity estimate (log intensity, higher = more binding, comparable within an allelic series)"}, {"measurement": "binding signal", "setting": "[4]", "value": "9.69 upbm affinity estimate (log intensity, higher = more binding, comparable within an allelic series)"}, {"measurement": "binding signal", "setting": "[14]", "value": "9.29 upbm affinity estimate (log intensity, higher = more binding, comparable within an allelic series)"}, {"measurement": "binding signal", "setting": "[6]", "value": "9.62 upbm affinity estimate (log intensity, higher = more binding, comparable within an allelic series)"}, {"measurement": "binding signal", "setting": "[15]", "value": "9.27 upbm affinity estimate (log intensity, higher = more binding, comparable within an allelic series)"}]}
{"sequence": "AGACTGAC", "values": [{"measurement": "binding signal", "setting": "[1]", "value": "9.52 upbm affinity estimate (log intensity, higher = more binding, comparable within an allelic series)"}, {"measurement": "binding signal", "setting": "[2]", "value": "9.58 upbm affinity estimate (log intensity, higher = more binding, comparable within an allelic series)"}, {"measurement": "binding signal", "setting": "[4]", "value": "9.63 upbm affinity estimate (log intensity, higher = more binding, comparable within an allelic series)"}, {"measurement": "binding signal", "setting": "[6]", "value": "9.64 upbm affinity estimate (log intensity, higher = more binding, comparable within an allelic series)"}]}
{"sequence": "CTATTAAC", "values": [{"measurement": "binding signal", "setting": "[1]", "value": "11.7 upbm affinity estimate (log intensity, higher = more binding, comparable within an allelic series)"}, {"measurement": "binding signal", "setting": "[2]", "value": "11.8 upbm affinity estimate (log intensity, higher = more binding, comparable within an allelic series)"}, {"measurement": "binding signal", "setting": "[4]", "value": "11.6 upbm affinity estimate (log intensity, higher = more binding, comparable within an allelic series)"}, {"measurement": "binding signal", "setting": "[16]", "value": "10.8 upbm affinity estimate (log intensity, higher = more binding, comparable within an allelic series)"}, {"measurement": "binding signal", "setting": "[17]", "value": "12 upbm affinity estimate (log intensity, higher = more binding, comparable within an allelic series)"}, {"measurement": "binding signal", "setting": "[6]", "value": "11.8 upbm affinity estimate (log intensity, higher = more binding, comparable within an allelic series)"}, {"measurement": "binding signal", "setting": "[18]", "value": "11.8 upbm affinity estimate (log intensity, higher = more binding, comparable within an allelic series)"}]}
{"sequence": "ATTTAGTG", "values": [{"measurement": "binding signal", "setting": "[1]", "value": "11.4 upbm affinity estimate (log intensity, higher = more binding, comparable within an allelic series)"}, {"measurement": "binding signal", "setting": "[2]", "value": "11.6 upbm affinity estimate (log intensity, higher = more binding, comparable within an allelic series)"}, {"measurement": "binding signal", "setting": "[4]", "value": "11.4 upbm affinity estimate (log intensity, higher = more binding, comparable within an allelic series)"}, {"measurement": "binding signal", "setting": "[6]", "value": "11.5 upbm affinity estimate (log intensity, higher = more binding, comparable within an allelic series)"}]}
{"sequence": "CCGCCACG", "values": [{"measurement": "binding signal", "setting": "[1]", "value": "9.92 upbm affinity estimate (log intensity, higher = more binding, comparable within an allelic series)"}, {"measurement": "binding signal", "setting": "[2]", "value": "9.9 upbm affinity estimate (log intensity, higher = more binding, comparable within an allelic series)"}, {"measurement": "binding signal", "setting": "[4]", "value": "9.94 upbm affinity estimate (log intensity, higher = more binding, comparable within an allelic series)"}, {"measurement": "binding signal", "setting": "[6]", "value": "9.94 upbm affinity estimate (log intensity, higher = more binding, comparable within an allelic series)"}]}
{"sequence": "CAGCCCAG", "values": [{"measurement": "binding signal", "setting": "[1]", "value": "9.47 upbm affinity estimate (log intensity, higher = more binding, comparable within an allelic series)"}, {"measurement": "binding signal", "setting": "[2]", "value": "9.32 upbm affinity estimate (log intensity, higher = more binding, comparable within an allelic series)"}, {"measurement": "binding signal", "setting": "[4]", "value": "9.45 upbm affinity estimate (log intensity, higher = more binding, comparable within an allelic series)"}, {"measurement": "binding signal", "setting": "[6]", "value": "9.54 upbm affinity estimate (log intensity, higher = more binding, comparable within an allelic series)"}]}
{"sequence": "ACAATGAG", "values": [{"measurement": "binding signal", "setting": "[1]", "value": "11.4 upbm affinity estimate (log intensity, higher = more binding, comparable within an allelic series)"}, {"measurement": "binding signal", "setting": "[2]", "value": "11.5 upbm affinity estimate (log intensity, higher = more binding, comparable within an allelic series)"}, {"measurement": "binding signal", "setting": "[4]", "value": "11.3 upbm affinity estimate (log intensity, higher = more binding, comparable within an allelic series)"}, {"measurement": "binding signal", "setting": "[6]", "value": "11.4 upbm affinity estimate (log intensity, higher = more binding, comparable within an allelic series)"}]}
{"sequence": "AACGCCAG", "values": [{"measurement": "binding signal", "setting": "[1]", "value": "9.74 upbm affinity estimate (log intensity, higher = more binding, comparable within an allelic series)"}, {"measurement": "binding signal", "setting": "[2]", "value": "9.82 upbm affinity estimate (log intensity, higher = more binding, comparable within an allelic series)"}, {"measurement": "binding signal", "setting": "[4]", "value": "9.78 upbm affinity estimate (log intensity, higher = more binding, comparable within an allelic series)"}, {"measurement": "binding signal", "setting": "[6]", "value": "9.89 upbm affinity estimate (log intensity, higher = more binding, comparable within an allelic series)"}]}
{"sequence": "GGCGTGCA", "values": [{"measurement": "binding signal", "setting": "[1]", "value": "9.59 upbm affinity estimate (log intensity, higher = more binding, comparable within an allelic series)"}, {"measurement": "binding signal", "setting": "[2]", "value": "9.54 upbm affinity estimate (log intensity, higher = more binding, comparable within an allelic series)"}, {"measurement": "binding signal", "setting": "[4]", "value": "9.62 upbm affinity estimate (log intensity, higher = more binding, comparable within an allelic series)"}, {"measurement": "binding signal", "setting": "[6]", "value": "9.63 upbm affinity estimate (log intensity, higher = more binding, comparable within an allelic series)"}]}
